Our source for the growth values is PubChem BioAssay (NCI).

Some test systems named below: MOLT-4 leukemia; SR leukemia; RPMI-8226 leukemia; OVCAR-8 ovarian; OVCAR-5 ovarian; OVCAR-4 ovarian; SK-OV-3 ovarian; IGROV1 ovarian; OVCAR-3 ovarian; HS 578T breast; NCI/ADR-RES ovarian; T-47D breast; BT-549 breast; MDA-MB-435 melanoma; SW-620 colon; MCF7 breast; HCT-116 colon; HCC-2998 colon; KM12 colon.
Test in all cases: NCI-60 one-dose screen, 48 h (100 = growth as untreated, 0 = no growth, -100 = all killed)
Holding throughout (settings): 10 µM unless noted

This is part of a sample that, as a whole, favours compounds with a hit. Of some 83,000 tested, about 20% had one in any assay.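 A percent growth of 40 corresponds to 60% growth inhibition; 0 means no net growth; -100 means all cells died. Active threshold: below 10.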 A number with no mark means an inactive call. Calls of active or inactive are those of the source.

Take `CCOP(=O)(NC[C@H]1O[C@](O)(CO)[C@@H](O)[C@@H]1O)OCC`: the growth in the assay with MOLT-4 leukemia was 95.9%; in the assay with SR leukemia it was 97.1%; in the assay with RPMI-8226 leukemia, 101%; with OVCAR-8 ovarian it was 103%; in the assay on OVCAR-5 ovarian, 112%; with OVCAR-4 ovarian it was 103%. For the same compound, the growth in the assay with SK-OV-3 ovarian is 87.6%; in the assay on IGROV1 ovarian, 94.5%; in the assay on OVCAR-3 ovarian it was 103%; with HS 578T breast, 96.4%; in the assay on NCI/ADR-RES ovarian it was 100%; with T-47D breast, 98.1%. For the same compound, the growth in the assay with BT-549 breast was 87.1%; with MDA-MB-435 melanoma, 106%; with SW-620 colon, 104%; with MCF7 breast it was 95.1%; with HCT-116 colon, 95.6%; with HCC-2998 colon, 103%. Also, the growth in the assay on KM12 colon was 99.3%.
Take `CC[C@H](C)[C@H](NC(=O)c1cccn1C)C(=O)N(C)[C@H](C[C@@H](OC(C)=O)c1nc(C(=O)N[C@@H](Cc2ccccc2)C[C@H](C)C(=O)OC)cs1)C(C)C`: the growth with MOLT-4 leukemia was 16.2%; with SR leukemia, 14.4%; with RPMI-8226 leukemia, 18.6%; in the assay on OVCAR-8 ovarian, 15.6%; with OVCAR-5 ovarian, 43.5%; in the assay with OVCAR-4 ovarian, 46.9%. Further, the growth in the assay with SK-OV-3 ovarian was 10.8%; with IGROV1 ovarian, 23%; in the assay on OVCAR-3 ovarian, -3.92% (active); in the assay on HS 578T breast it was 27%; with NCI/ADR-RES ovarian it was 7.66% (active); in the assay on T-47D breast, 64%. Moreover, the growth with BT-549 breast was -27% (active); with MDA-MB-435 melanoma, -18.2% (active); in the assay on SW-620 colon it was 26.2%; in the assay on MCF7 breast, 15%; with HCT-116 colon, -3.74% (active); in the assay on HCC-2998 colon it was 18.4%. Besides, the growth in the assay with KM12 colon was 10%.
`Fc1ccc2c(c1)c(-c1nc(-c3c[nH]c4ncccc34)cs1)cn2CCCCN1CCCCC1`: the growth is -67.7% (active) in the assay with MOLT-4 leukemia; -60.2% (active) in the assay with SR leukemia; -49.6% (active) in the assay on RPMI-8226 leukemia; -82.9% (active) in the assay with OVCAR-8 ovarian; -68.2% (active) in the assay with OVCAR-5 ovarian; -23.8% (active) with OVCAR-4 ovarian. In addition, the growth with SK-OV-3 ovarian is -72.6% (active); in the assay with IGROV1 ovarian, -60.5% (active); in the assay with OVCAR-3 ovarian, -84.3% (active); in the assay on HS 578T breast it was -28.6% (active); in the assay with NCI/ADR-RES ovarian, -64.1% (active); in the assay with T-47D breast, -68.8% (active). The growth in the assay on BT-549 breast is 75.7%; with MDA-MB-435 melanoma it was -87.2% (active); with SW-620 colon it was -73.7% (active); in the assay on MCF7 breast it was -75.3% (active); with HCT-116 colon it was -97.9% (active); in the assay with HCC-2998 colon, -19% (active). In the assay on KM12 colon, the growth was -66.9% (active).
With `COC(=O)[C@@]1(C)CC[C@]2(C)CC[C@]3(C)C4=CC=C5C(=CC(=O)C(O)=C5C)[C@]4(C)CC[C@@]3(C)[C@@H]2C1`, the growth in the assay on MOLT-4 leukemia was -43.3% (active); in the assay on SR leukemia it was -46.7% (active); in the assay on RPMI-8226 leukemia, -26.7% (active); in the assay on OVCAR-8 ovarian it was -72.9% (active); in the assay with OVCAR-5 ovarian, -93.1% (active); in the assay with OVCAR-4 ovarian, -95% (active). Besides, the growth with SK-OV-3 ovarian is -97.6% (active); in the assay with IGROV1 ovarian it was -77.4% (active); in the assay with OVCAR-3 ovarian it was -92.1% (active); with HS 578T breast it was -41.6% (active); in the assay on NCI/ADR-RES ovarian, -59.8% (active); with T-47D breast it was -57.1% (active). For the same compound, the growth is -95.2% (active) with BT-549 breast; -90.8% (active) in the assay on MDA-MB-435 melanoma; -83% (active) in the assay on SW-620 colon; -69.1% (active) in the assay with MCF7 breast; -96.4% (active) with HCT-116 colon; -69.5% (active) in the assay on HCC-2998 colon.
Turning to `O=C(CCCCCCC(=O)Nc1ccc(N(CCCl)CCCl)cc1)NO`, the growth in the assay with MOLT-4 leukemia was 19.5%; in the assay with SR leukemia, 12.2%; in the assay with RPMI-8226 leukemia, 49.1%; in the assay on OVCAR-8 ovarian, 19.3%; in the assay with OVCAR-5 ovarian, 53.7%; in the assay with OVCAR-4 ovarian it was 44.9%. In addition, the growth in the assay on SK-OV-3 ovarian was 26.3%; in the assay with IGROV1 ovarian, 59.2%; in the assay on OVCAR-3 ovarian, 41.7%; in the assay on HS 578T breast, 71.7%; in the assay on NCI/ADR-RES ovarian, 64.6%; in the assay on T-47D breast, -8.98% (active). The growth with BT-549 breast was 58.9%; in the assay on MDA-MB-435 melanoma it was 45.1%; in the assay with SW-620 colon it was 33.2%; with MCF7 breast, 9.37% (active); in the assay with HCT-116 colon it was 36.1%; with HCC-2998 colon, 52.1%. In addition, in the assay with KM12 colon, the growth is 63%.
Consider `O=C(CCCCCNC1=CC(=O)c2ccccc2C1=O)NCCC[Te]c1ccccc1`, for which the growth is 29.7% with MOLT-4 leukemia; 38.3% in the assay with SR leukemia; 10.5% in the assay on RPMI-8226 leukemia; 8.94% (active) in the assay with OVCAR-8 ovarian; -37% (active) in the assay with OVCAR-5 ovarian; -44.8% (active) in the assay on OVCAR-4 ovarian. In addition, the growth was -39.6% (active) with SK-OV-3 ovarian; -24% (active) in the assay with IGROV1 ovarian; -43.8% (active) in the assay on OVCAR-3 ovarian; -9.34% (active) with HS 578T breast; -0.191% (active) in the assay with NCI/ADR-RES ovarian; -60.5% (active) in the assay with T-47D breast. Also, the growth in the assay on BT-549 breast is -27.7% (active); in the assay on MDA-MB-435 melanoma, -15.5% (active); in the assay with SW-620 colon, -7.07% (active); in the assay on MCF7 breast, 4.88% (active); with HCT-116 colon it was -51% (active); in the assay on HCC-2998 colon, -48.7% (active). Besides, in the assay on KM12 colon, the growth is -41.6% (active).
As for `COc1ccc(NC([Se])=NC23CC4CC(CC(C4)C2)C3)cc1`, the growth in the assay on MOLT-4 leukemia is 5.72% (active); in the assay on SR leukemia, 5.11% (active); with RPMI-8226 leukemia, -31.9% (active); with OVCAR-8 ovarian it was -0.307% (active); in the assay with OVCAR-5 ovarian it was -12.9% (active); in the assay with OVCAR-4 ovarian it was 6.53% (active). Also, the growth was -18.2% (active) with SK-OV-3 ovarian; 3.84% (active) in the assay with IGROV1 ovarian; -32.3% (active) with OVCAR-3 ovarian; -5.52% (active) in the assay on HS 578T breast; 1.9% (active) with NCI/ADR-RES ovarian; -11.7% (active) in the assay on T-47D breast. In addition, the growth with BT-549 breast was 11.3%; with MDA-MB-435 melanoma it was 20%; in the assay with SW-620 colon, 2.24% (active); with MCF7 breast it was 11.4%; with HCT-116 colon it was 1.65% (active); in the assay on HCC-2998 colon, 14.6%. The growth in the assay on KM12 colon was 5.4% (active).
Turning to `Brc1ccc2c(c1)c(-c1nc(-c3c[nH]c4ncccc34)cs1)cn2CCN1CCOCC1`, the growth was 41.3% with MOLT-4 leukemia; 59.7% with SR leukemia; 40.1% with RPMI-8226 leukemia; 45.6% in the assay with OVCAR-8 ovarian; 76.9% in the assay with OVCAR-5 ovarian; 57.3% in the assay on OVCAR-4 ovarian. Moreover, the growth with SK-OV-3 ovarian is 84.8%; in the assay with IGROV1 ovarian, 29.5%; with OVCAR-3 ovarian it was 72.9%; in the assay on HS 578T breast, 66.8%; in the assay on NCI/ADR-RES ovarian it was 50.3%; with T-47D breast, 1.14% (active). Also, the growth was 77.6% in the assay with BT-549 breast; 85.7% in the assay with MDA-MB-435 melanoma; 85.8% with SW-620 colon; 18.3% in the assay on MCF7 breast; 68.1% with HCT-116 colon; 88.7% in the assay on HCC-2998 colon. For the same compound, the growth in the assay with KM12 colon is 40.3%.
